Assay results taken from PubChem BioAssay.
Results filed as inconclusive are left out. Active and inactive are the calls of the source.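 The calls were made as follows, unless noted: active = Her2 level under about 52% in both replicate screens, with viability over 70% of control (limit read from the data); inconclusive = Her2 under the limit in one screen only, or viability under 70%; inactive = Her2 level above the set limit.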

Experiments:
[1] = Her2 expression decrease, cell viability multiplex – SKBR3 breast tumor cells, AlphaScreen, ATP viability, primary screen (AID 461); conditions: SKBR3 Her2 protein level, 18-24 h, measured here: SKBR3 viability, ATP luminescence, at 10 µM;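 as to Her2 level: lower value means less Her2 protein in the cells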;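 as to viability: percent of carrier control wells set as 100% viability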
[2] = molecular target: Receptor tyrosine-protein kinase erbB-2 (Homo sapiens) (UniProt P04626); test: as above; conditions: 18-24 h, at 10 µM, stronger effect = lower value
Receptor tyrosine-protein kinase erbB-2 (Homo sapiens), sequence (P04626 whole entry, looked up): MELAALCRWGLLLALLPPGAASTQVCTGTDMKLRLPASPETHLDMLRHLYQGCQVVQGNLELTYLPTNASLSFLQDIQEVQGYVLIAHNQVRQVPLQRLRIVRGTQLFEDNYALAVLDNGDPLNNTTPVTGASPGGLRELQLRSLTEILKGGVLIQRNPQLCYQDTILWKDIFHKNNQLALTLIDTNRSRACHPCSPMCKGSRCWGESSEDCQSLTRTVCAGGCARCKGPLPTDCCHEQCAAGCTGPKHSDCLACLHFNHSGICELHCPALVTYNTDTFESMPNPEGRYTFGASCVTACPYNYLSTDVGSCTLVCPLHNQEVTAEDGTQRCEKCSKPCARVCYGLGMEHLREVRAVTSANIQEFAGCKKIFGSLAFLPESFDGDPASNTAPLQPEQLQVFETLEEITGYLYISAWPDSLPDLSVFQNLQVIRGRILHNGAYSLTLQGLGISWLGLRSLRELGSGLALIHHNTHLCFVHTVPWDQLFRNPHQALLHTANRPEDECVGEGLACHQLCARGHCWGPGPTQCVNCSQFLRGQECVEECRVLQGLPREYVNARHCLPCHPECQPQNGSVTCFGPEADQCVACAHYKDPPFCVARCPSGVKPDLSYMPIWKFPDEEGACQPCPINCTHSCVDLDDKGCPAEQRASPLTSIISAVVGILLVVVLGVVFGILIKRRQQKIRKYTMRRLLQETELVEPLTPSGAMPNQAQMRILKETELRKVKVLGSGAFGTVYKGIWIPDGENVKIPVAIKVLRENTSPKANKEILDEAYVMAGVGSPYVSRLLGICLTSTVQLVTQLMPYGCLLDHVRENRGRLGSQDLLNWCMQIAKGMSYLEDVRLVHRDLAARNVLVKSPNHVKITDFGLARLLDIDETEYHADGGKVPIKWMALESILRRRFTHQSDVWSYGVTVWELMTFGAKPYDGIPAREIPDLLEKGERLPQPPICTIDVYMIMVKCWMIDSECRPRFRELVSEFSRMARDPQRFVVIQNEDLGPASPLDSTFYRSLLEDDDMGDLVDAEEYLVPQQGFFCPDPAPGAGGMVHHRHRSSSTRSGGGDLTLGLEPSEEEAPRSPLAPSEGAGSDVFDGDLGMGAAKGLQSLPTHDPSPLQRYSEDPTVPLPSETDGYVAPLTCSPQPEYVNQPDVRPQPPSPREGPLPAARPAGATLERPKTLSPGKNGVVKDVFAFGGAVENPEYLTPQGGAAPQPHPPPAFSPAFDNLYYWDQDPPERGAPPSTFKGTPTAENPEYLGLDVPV

[3] = reduced viability of SK-BR-3 breast cancer cells – cell-based, 24 h, human, pilot screen (AID 572;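 active = viability at or below 10% of carrier control in both of two separate runs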;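 also: compound exposure lasted between 18 and 24 h rather than exactly 24 h; 100% = carrier-treated control wells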); conditions: SK-BR-3 viability, CellTiter-Glo luminescence, at 10 µM, stronger effect = lower value
[4] = HUVEC growth inhibition – cell-based, human, primary screen (AID 575;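 active = viability at or below 30% in both replicate assays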;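 also: 100% = median of untreated cell wells with 0.1% DMSO on each plate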); conditions: HUVEC proliferation, CellTiter-Glo luminescence, 72 h; at 10 µM; stronger effect = lower value
[5] = H69AR cell proliferation blockers – human, duplicate replicates, primary screen (AID 580;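 active = viability at or under a set limit in both replicates, limit being median viability minus 3 SD, cut at about 48% in these data, passing the limit was not always enough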;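 also: 100% = mean luminescence of untreated wells and 0% = no signal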); conditions: H69AR lung tumor cells viability, ATP luminescence, 72 h; at 10 µM; stronger effect = lower value
[6] = MRP1 drug-resistance reversers in H69AR cells – cell-based, doxorubicin co-treatment, pilot screen (AID 601;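 active = viability loss from added drug above about 55%, and viability with drug at most 40%, in both replicates, limit read from the data, passing the limit was not always enough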); conditions: CellTiter-Glo, 72 h, at 10 µM; for differential viability (reversal): stronger effect = higher value
[7] = yeast transport mutant growth inhibition pilot in 384-well plates, post-Golgi transport modulator project (AID 636; in the data active = inhibition above about 31%); conditions: absorbance 615 nm, about 18 h, stronger effect = higher value
[8] = growth suppression of yeast trafficking mutant, preliminary HTS, modulators of trafficking downstream of Golgi apparatus project, 1536-format plate, OD 615 nm (AID 637; in the data active = inhibition above about 30%); conditions: yeast transport mutant growth, absorbance 615 nm, 18 h; stronger effect = higher value
[9] = S. cerevisiae growth inhibition in permissive medium (OD615), pilot counter-assay for S. cerevisiae lifespan shortening project, permissive growth control (AID 705;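 active = growth inhibition above 25% in both replicates, a cutoff set 3 SD above the mean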); conditions: OD615, 24 h, at 10 µM, stronger effect = higher value
[10] = S. cerevisiae growth inhibition in restrictive medium, OD615, pilot screen, restrictive growth control, yeast lifespan reduction project (AID 706;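 active = growth inhibition above a set limit, 3 SD over mean compound inhibition, in both replicates, cut at about 43% in these data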;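 also: modified DeaD lifespan yeast strain shifted to restrictive glucose medium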); conditions: OD615, 48 h, at 10 µM, stronger effect = higher value
[11] = doxorubicin toxicity protection in MRP-1 cells – H69AR cells, CellTiter-Glo, duplicate, MRP-1 activator project, pilot screen (AID 807;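 active = viability increase at or above a cutoff of the median across tested compounds plus 3 SD, cut at about 8.5% in these data, passing the limit was not always enough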;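 also: compound pretreatment 18-22 h then 72 h combined with doxorubicin; 0% = doxorubicin alone and 100% = vehicle without doxorubicin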); conditions: H69AR viability with doxorubicin, CellTiter-Glo luminescence; at 10 µM; stronger effect = higher value
[12] = viability of HCT116 without oncogenic beta-catenin – human colon tumor cells, pilot screen (AID 823;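 active = cell viability at or below a set limit in both duplicate runs, the limit being the all-compound median minus 4 SD, cut at about 23% in these data, passing the limit was not always enough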;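 also: 0% = wells killed by 20 µM Hyamine and 100% = untreated DMSO cell wells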); conditions: HCT116 beta-catenin knockout viability, CellTiter-Glo, 60 h; at 10 µM; stronger effect = lower value
[13] = viability of PTEN-null HCT116 cells – cell-based, HCT116 clonal line, CellTiter-Glo, pilot screen (AID 824;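 active = viability at or below 27.92% in each of two runs, the all-compound median minus 4 SD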;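 also: 0% = 20 µM Hyamine control and 100% = vehicle cell control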); conditions: HCT116 PTEN-deleted viability, 60 h, at 10 µM, stronger effect = lower value
[14] = RAM pathway blockade in budding yeast – dse1pr::URA3 reporter, 5-FOA selection, pilot screen (AID 869;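 active = inhibition over a set limit, the all-compound mean plus 3 SD, in both replicate runs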;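 also: 0% = DMSO wells with no growth and 100% = 10 µM 1-NA-PP1 with full growth; RAM network block rescues cells from 5-FOA so hits raise OD615 growth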); conditions: S. cerevisiae dse1pr::URA3 5-FOA growth, OD615, 2 d; at 10 µM; stronger effect = higher value; strain carries analog-sensitive mutant Cbk1 kinase
[15] = RAM signaling pathway blockade in yeast – S. cerevisiae, Pdr1DBD-CYC8 efflux-inhibited sensitized strain, primary screen (AID 1298;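 active = RAM network inhibition above 8.4% in each of two replicates, 3 SD over the compound average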;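 also: 0% = DMSO untreated cells without growth and 100% = 10 µM 1-NA-PP1 full growth; higher means more yeast growth rescued from 5-FOA killing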); conditions: S. cerevisiae cbk1-as DSE1-URA3 strain, 5-FOA growth OD615, 2 d; at 50 µM; stronger effect = higher value
[16] = H69AR cells + 2 uM doxorubicin, measured here: viability with 2 uM doxorubicin, stronger effect = lower value
[17] = H69AR cells, compound alone cytotoxicity

Compound | viability [1] [%] | Her2 level [2] | viability [3] | viability [4] | viability [5] | differential viability (reversal) ([6]; H69AR cells + 2 uM doxorubicin) | viability [6, 16] [%] | viability [6, 17] [%] | inhibition [7] | inhibition [8] | growth inhibition [9] | growth inhibition [10] | viability increase [11] | viability [12] | viability [13] | inhibition [14] | RAM network inhibition [15]
COc1cccc(C2C3=C(N=C4SCC(=O)N42)c2ccccc2CC3)c1OC (stereo not given) | 103 | 115% (inactive) | 103% (inactive) | 65.7% (inactive) | 98.2% (inactive) | 19.8% (inactive) | 78.4 | 98.2 | -1.69% (inactive) | -6.83% (inactive) | -15.1% (inactive) | -9.8% (inactive) | -1.55% (inactive) | 65.8% (inactive) | 68.5% (inactive) | 0.915% (inactive) | 5.99% (inactive)
Cc1cccc(NC(=O)c2ccccc2O)c1C | 60 | 75.5% (inactive) | 60% (inactive) | 59.2% (inactive) | 93.3% (inactive) | 4.91% (inactive) | 88.4 | 93.3 | -5.95% (inactive) | -3.61% (inactive) | 2.66% (inactive) | 1.19% (inactive) | -1.89% (inactive) | 86.5% (inactive) | 86.3% (inactive) | 1.33% (inactive) | 2.03% (inactive)
COc1cc(NC(=O)c2nccnc2C(=O)O)cc(OC)c1 | 98 | 107% (inactive) | 98% (inactive) | 95.7% (inactive) | 109% (inactive) | 18.3% (inactive) | 90.6 | 109 | -7.6% (inactive) | -2.3% (inactive) | -8.21% (inactive) | -1.48% (inactive) | -1.6% (inactive) | 96.1% (inactive) | 95% (inactive) | 2.17% (inactive) | -0.31% (inactive)
CCCCN(CC)CCNC(=O)c1cc2c(C)nc3ccccc3c2o1 | 91 | 95.5% (inactive) | 91% (inactive) | 63.6% (inactive) | 85.3% (inactive) | 2.99% (inactive) | 82.4 | 85.3 | -5.73% (inactive) | -4.43% (inactive) | 10% (inactive) | 1.23% (inactive) | -3.49% (inactive) | 75% (inactive) | 84% (inactive) | 0.07% (inactive) | 2.07% (inactive)
O=C(CCN1C(=O)c2ccccc2C1=O)Nc1ccc(F)cc1 | 108 | 76% (inactive) | 108% (inactive) | 116% (inactive) | 104% (inactive) | 12.9% (inactive) | 90.6 | 104 | -1.95% (inactive) | -7% (inactive) | -8.49% (inactive) | -11.6% (inactive) | 3.01% (inactive) | 107% (inactive) | 110% (inactive) | 1.6% (inactive) | -0.26% (inactive)
